Source: PubChem (Broad Institute)
Most compounds without a hit are left out; they make up all but 3% or so of the library.
Statin myotox sup – protects C2C12 myotubes from simvastatin toxicity; ATP luminescence, 48 h; scaled: DMSO 0, geranylgeraniol control 100; rescue of ATP level, % at 7.49 µM; actives 0.78% (n = 330,000);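 active means mean ATP rescue above about 67%, or every replicate alone reaching that limit, limit read from the data, passing the limit was not always enough; inconclusive means no clear call, values can overlap the other calls; inactive means mean under the limit and some replicate under it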;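 further: myotubes were challenged with 10 µM simvastatin during compound exposure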
MITF act – activators of MITF-driven TRPM1 promoter activity in SK-MEL-5 cells. SK-MEL-5 TRPM1-promoter luciferase, 24 h; % of positive control, neutral wells = 0. activation, % at 12.5 µM. actives 0.75% (n = 300,000). AID 588334;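 active means mean activation of at least 80% with every replicate also reaching 80%; inconclusive means mean reaches 80% but some replicate falls short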
esBAF inh – SWI/SNF esBAF complex inhibition. mouse ES cells, Bmi1-luciferase knock-in reporter, 24 h; 100% = twice the neutral-well signal. actives 2% (n = 350,000). AID 602393. reporter increase, % at 12.5 µM; in the data active means activation above about 40%; inconclusive means no clear call, values can overlap the other calls;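 further: a rise in the Bmi1 reporter signal indicates esBAF inhibition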
Wnt act – activators of Wnt/beta-catenin signaling. activation, % at 9.35 µM. actives 1.2% (n = 300,000). Wnt/beta-catenin reporter cell assay, activator, plate reader; in the data active means activation above about 30%, passing the limit was not always enough; inconclusive means no clear call, values can overlap the other calls
Of the large screens only hits and unclear results are named; the others gave an inactive call.

COc1ccc2nc(N3CCC(C)CC3)c(C#N)cc2c1	MITF act 84, esBAF inh 64 (no result: Wnt act)
COc1ccc(-c2csc(C(O)c3cccc(OC)c3)n2)cc1 (centres undefined)	none (no result: MITF act)
Cc1cc(-c2onc(C)c2C(N)=O)no1	Wnt act 38
Cc1ccc(/C=N/NC(=O)c2ccco2)cc1	Wnt act 39 (no result: Statin myotox sup, MITF act, esBAF inh)
O=C(CSc1nnc(COc2ccccc2)n1Cc1ccco1)c1ccc(F)cc1	none
N/C(=N\OC(=O)c1cccc(F)c1)c1cccc([N+](=O)[O-])c1	esBAF inh 61 (no result: MITF act)
O=C(NC1CCSc2ccccc21)c1cccc(OC(F)F)c1 (centres undefined)	Statin myotox sup 67
Cc1cc(C)cc(NC(=O)Nc2ccc3c(c2)CCC3)c1	none
Cc1ccc([N+](=O)[O-])cc1-c1ccc(/C=C(\C#N)c2[nH]nc(N)c2C#N)o1	esBAF inh 83, Wnt act inconclusive
COc1ccccc1C1=NN(C(=S)Nc2ccccc2)C(c2ccco2)C1 (centres undefined)	esBAF inh 56 (no result: Wnt act)
Cc1cccc(Nc2nnc(-c3ccc(C(=O)N4C[C@H]5C[C@H](C4)c4cccc(=O)n4C5)cc3)c3ccccc23)c1	Statin myotox sup 114 (no result: Wnt act)
COc1ccc(S(=O)(=O)Nc2ccc3c(c2)C(=O)N([C@@H](C)CO)C[C@H](C)[C@@H](CN(C)Cc2ccc4c(c2)OCO4)OCCCC[C@@H](C)O3)cc1	none (no result: MITF act, Wnt act)
CCN(CC)S(=O)(=O)c1ccc2c(c1)N(CC(=O)NCCN1CCOCC1)C(=O)CO2	Statin myotox sup 116
Cc1nc2ccccc2n1CC(O)COc1ccccc1Cl (centres undefined)	Wnt act 37
CC(=O)/C(=C(/O)c1ccccc1)c1nc2ccccc2[nH]1	MITF act 85
O=C(C[C@H]1CC[C@@H]2[C@H](COC[C@@H](O)CN2C(=O)Nc2ccc(Cl)c(Cl)c2)O1)NCc1ccc(Cl)c(Cl)c1	none (no result: MITF act, Wnt act)
COc1ccc(OC)c(NC(=O)Nc2ccc(Cl)cc2)c1	none (no result: Wnt act)
CN(C)c1ccc(C(=O)Nc2cccc(S(=O)(=O)N3CCCC3)c2)cc1	esBAF inh 62.1
O=C(O)CSc1nnc(COc2ccc(Br)cc2)n1-c1ccccc1	none
C[C@@H]1CCCCO[C@H](CN(C)S(C)(=O)=O)[C@@H](C)CN([C@@H](C)CO)C(=O)c2cc(NC(=O)Nc3ccc(C(F)(F)F)cc3)ccc2O1	none (no result: Statin myotox sup, MITF act, Wnt act)
O=[N+]([O-])c1cccc(-c2cn(-c3ccccc3)c(=S)[nH]2)c1	none
Cc1[nH]n(-c2cccc(Cl)c2)c(=O)c1C=NC12CN3CN(CN(C3)C1)C2	none (no result: Wnt act)
Cc1cc(N/C=C/C(=O)c2ccc(Br)cc2)no1	MITF act 105, esBAF inh 81, Wnt act 33
Cc1cccc(OCCn2c(=O)sc3ccccc32)c1	MITF act 91, esBAF inh 68 (no result: Wnt act)
CC(=O)c1ccc(-c2ccc(C(=O)NCC(c3ccco3)N(C)C)o2)cc1 (centres undefined)	esBAF inh 80
COc1cccc(CNC(=O)C2CCCN(S(=O)(=O)c3c(C)n[nH]c3C)C2)c1 (centres undefined)	Statin myotox sup 75 (no result: MITF act)
C[C@@H](NC(=O)C[C@H]1C=C[C@H](NC(=O)CN2CCOCC2)[C@@H](CO)O1)c1ccccc1	none (no result: MITF act, Wnt act)
C[C@H](CO)N1C[C@H](C)[C@H](CN(C)C(=O)C2CCOCC2)Oc2ncc(C3=CCCCC3)cc2C1=O	none (no result: MITF act, Wnt act)
Nc1ccc(C#Cc2ccccc2)cc1	none (no result: Wnt act)
C[C@H](CO)N1C[C@H](C)[C@@H](CN(C)C(=O)Nc2ccc3c(c2)OCO3)Oc2ccc(NC(=O)C3CCCCC3)cc2CC1=O	none (no result: MITF act, Wnt act)
O=C(O)/C=C/c1ccc(Oc2ncccn2)cc1	none (no result: MITF act)
C[C@H]1CN([C@@H](C)CO)C(=O)c2cc(NC(=O)c3ccncc3)ccc2O[C@H]1CN(C)C(=O)Nc1ccccc1	none (no result: MITF act, Wnt act)
COc1ccccc1OCC(=O)Nc1sc2c(c1C(N)=O)CCC2	MITF act 89, esBAF inh 77
CCNC(=O)C[C@H]1CC[C@@H]2[C@@H](COc3ccc(NC(=O)Nc4cccc(OC)c4)cc3C(=O)N2C)O1	none (no result: MITF act, Wnt act)
CC1CCC(NC(=O)CCNC(=O)c2ccc(Br)cc2)CC1 (centres undefined)	MITF act 82, esBAF inh inconclusive
COc1ccc(OC)c(S(=O)(=O)N2Cc3ccccc3CC2C(=O)Nc2nccs2)c1 (centres undefined)	esBAF inh 51 (no result: Wnt act)
O=C1NC[C@H](CC2CCCCC2)N(CC2CCCCC2)C1=O	Statin myotox sup 107
COc1cc(SC)ccc1C(=O)Nc1cccc(C2OCCCO2)c1	esBAF inh 68
COc1cccc(-c2noc(CCC(=O)N3CCN(c4cc(C)ccc4C)CC3)n2)c1	none
Clc1ccc(-n2nnc(-c3cccnc3)n2)cc1Cl	esBAF inh 83, Wnt act 32
CC(=O)Nc1cccc(N/C=C(\C=O)c2nc3ccccc3o2)c1	esBAF inh 58
Cc1cc(C(=O)N2CCN(C/C=C/c3ccccc3)CC2)no1	none (no result: Wnt act)
O=C(NCC[C@H]1CC[C@H](NS(=O)(=O)c2cccc(F)c2)[C@H](CO)O1)c1cnccn1	none (no result: MITF act, Wnt act)
O=C(Nc1ccc(Cl)c(Cl)c1)N[C@@H]1CC[C@H](CCn2cc(C3CCCCC3)nn2)O[C@H]1CO	none (no result: MITF act, Wnt act)
Oc1ccc(Cl)cc1-c1cc(-c2ccccc2)n[nH]1	none
O=C(C1CC1)N1CC[C@H]2[C@H](CO)Nc3ccc(Br)cc3[C@H]21	none (no result: MITF act, Wnt act)
C[C@H](CO)N1C[C@H](C)[C@@H](CN(C)C(=O)NC2CCCCC2)OCCCC[C@H](C)Oc2ccc(NS(=O)(=O)c3cn(C)cn3)cc2C1=O	none (no result: MITF act, Wnt act)
O=c1[nH]c(COc2ccc(Cl)cc2Br)nc2ccccc12	none (no result: Statin myotox sup, esBAF inh)
CC(C)C#Cc1cnc2c(c1)C(=O)N([C@H](C)CO)C[C@@H](C)[C@H](CN(C)C(=O)Nc1ccc(F)cc1)O2	none (no result: MITF act, Wnt act)
O=C(Cn1nnc(-c2ccncc2)n1)N(C1CCCCC1)C1CCCCC1	Statin myotox sup 124
Oc1ccccc1C=NNC(=S)NC1CC2C=CC1C2 (centres undefined)	esBAF inh 70 (no result: MITF act)
COc1cccc(-n2cc(-c3ccc(F)cc3)[nH]c2=S)c1	esBAF inh 55
CNC[C@@H]1Oc2c(NC(=O)C3CC3)cccc2C(=O)N([C@@H](C)CO)C[C@H]1C	none (no result: MITF act, Wnt act)
COc1ccc(-c2csc(C(O)c3ccccc3)n2)cn1 (centres undefined)	esBAF inh 61 (no result: MITF act, Wnt act)
CCOC(=O)C1(Cc2cccc(OC)c2)CCCN(C(=O)c2ccc(OC)o2)C1 (centres undefined)	MITF act 88, esBAF inh 80, Wnt act inconclusive
Cc1cccc(S(=O)(=O)N2C[C@H](O)COC[C@@H]3O[C@@H](CC(=O)NCc4ccc5c(c4)OCO5)CC[C@H]32)c1	none (no result: MITF act, Wnt act)
O=C1CC(c2cccs2)Sc2nc3ccccc3n21 (centres undefined)	none (no result: Statin myotox sup, esBAF inh, Wnt act)
COc1ccc(CN2CCn3ncc(C(=O)Nc4cccc(C)c4)c3C2=O)cc1	Statin myotox sup 124 (no result: MITF act)
O=C(C[C@H]1CC[C@@H]2[C@H](COC[C@@H](O)CN2Cc2nccs2)O1)NCc1ccc(Cl)cc1	none (no result: MITF act, Wnt act)
COc1ccc(/C=C/C(=O)Nc2ccc3c(c2)CCC3)cc1OC	esBAF inh 47 (no result: Wnt act)
Cc1[nH]n(-c2cccc(Cl)c2)c(=O)c1C=NCc1ccco1	MITF act 105 (no result: Statin myotox sup, esBAF inh)
Cc1[nH]n(-c2cccc(Cl)c2)c(=O)c1C=NCC(C)C	MITF act 111 (no result: Statin myotox sup, esBAF inh)
C[C@@H]1CN([C@H](C)CO)C(=O)c2c(c3ccccc3n2C)-c2ccccc2CO[C@H]1CN(C)S(=O)(=O)c1cccs1	none (no result: MITF act, Wnt act)
COc1ccc2nc(SCC(=O)C(C)(C)C)[nH]c2c1	Wnt act 41 (no result: Statin myotox sup, esBAF inh)
CNc1nn(-c2cccc(Cl)c2)nc1N	esBAF inh 62 (no result: Wnt act)
Cc1ccc(N2Cc3ccccc3C2=S)cc1	esBAF inh 73
